Test results: PubChem BioAssay (NCI)
Compounds without any hit were thinned out: in the full panel of roughly 79,000, 15% have a hit. Active and inactive are the calls of the source. Cut-off read from the data, not from the text of the source: active = growth inhibition above about 70%; inactive = the rest.

Columns and labels:
[1] = NCI Yeast Anticancer Drug Screen. Data for the rad52 strain (AID 147);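 note: 0% = growth of vehicle-treated control cultures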; conditions: S. cerevisiae rad52 mutant growth inhibition, hits give high values
Summary of the method: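 Read-out: growth inhibition versus vehicle-treated controls. Cells were a DNA repair-deficient yeast strain treated with compounds.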

[2] = NCI Yeast Anticancer Drug Screen. Data for the wt1 strain (AID 149);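 note: 0% = growth of vehicle-treated wt1 cultures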; conditions: S. cerevisiae wt1 strain (SPY 50644) growth inhibition, hits give high values
Summary of the method: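 Readout: yeast growth inhibition, normalised to vehicle controls, in the wt1 strain exposed to test compounds.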

[3] = NCI Yeast Anticancer Drug Screen. Data for the rad50EPP+ strain (AID 151);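 note: 0% = growth of vehicle-treated control cultures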; conditions: S. cerevisiae rad50 mutant strain, hits give high values
Summary of the method: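 Growth inhibition read against vehicle controls in rad50EPP+ yeast, a strain altered in DNA damage repair, after compound exposure.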

[4] = NCI Yeast Anticancer Drug Screen. Data for the mgt1 strain (AID 153); conditions: S. cerevisiae mgt1 mutant growth inhibition, hits give high values
Summary of the method: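 mgt1 yeast grown with test compound; read-out is growth inhibition versus vehicle-treated cultures.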

[5] = NCI Yeast Anticancer Drug Screen. Data for the rad50 strain (AID 155);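 note: 0% = growth of vehicle-only cultures of the same strain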; conditions: S. cerevisiae rad50 strain growth inhibition, hits give high values
Summary of the method: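 Compounds were tested on a yeast strain with an engineered DNA damage repair alteration; the reported value is growth inhibition normalised to vehicle treatment.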

[6] = NCI Yeast Anticancer Drug Screen. Data for the mec2-1 strain (AID 157); conditions: S. cerevisiae mec2-1 strain, hits give high values
Summary of the method: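 Yeast mec2-1 mutant treated with compound. Readout: growth inhibition vs vehicle controls.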

[7] = NCI Yeast Anticancer Drug Screen. Data for the rad14 strain (AID 159);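 note: 0% = growth of vehicle-treated control cultures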; conditions: S. cerevisiae rad14 strain growth inhibition, hits give high values
Summary of the method: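 Compound-treated yeast with a defined DNA-repair lesion; growth inhibition normalised to vehicle-treated cultures.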

[8] = NCI Yeast Anticancer Drug Screen. Data for the CLN2oe strain (AID 163);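 note: 0% = growth of vehicle-only control cultures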; conditions: S. cerevisiae CLN2oe strain, hits give high values
Summary of the method: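 Read-out: yeast growth inhibition, expressed relative to vehicle-only controls. The strain bears an engineered cell-cycle alteration.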

[9] = NCI Yeast Anticancer Drug Screen. Data for the cln2 rad14 strain (AID 165);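 note: 0% = growth equal to vehicle treated cultures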; conditions: S. cerevisiae cln2 rad14 strain, hits give high values
Summary of the method: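 cln2 rad14 yeast strain; compound exposure; growth inhibition read vs vehicle controls.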

[10] = NCI Yeast Anticancer Drug Screen. Data for the bub3 strain (AID 167); conditions: S. cerevisiae bub3 mutant strain, hits give high values
Summary of the method: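 Growth of a checkpoint-deficient yeast mutant is measured after compound exposure. Values represent inhibition relative to vehicle.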

[11] = NCI Yeast Anticancer Drug Screen. Data for the mlh1 strain (AID 171);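 note: 0% = growth of vehicle-treated control cultures of the same strain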; conditions: S. cerevisiae mlh1 strain growth inhibition, hits give high values
Summary of the method: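 Read-out: growth inhibition versus vehicle controls. Strain: engineered yeast with a defined DNA repair or cell cycle defect, compound-treated.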

[12] = NCI Yeast Anticancer Drug Screen. Data for the sgs1 strain (AID 173);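 note: 0% = growth of vehicle-only control cultures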; conditions: S. cerevisiae sgs1 mutant, hits give high values
Summary of the method: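 Read-out: yeast growth inhibition relative to vehicle controls, following compound exposure of a strain with a defined DNA repair/cell cycle alteration.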

[13] = NCI Yeast Anticancer Drug Screen. Data for the mlh1 rad18 strain (AID 175); conditions: S. cerevisiae mlh1 rad18 strain growth inhibition, hits give high values
Summary of the method: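 Yeast w/ defined DNA-repair lesions; compound exposure; growth vs vehicle controls → % inhibition.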

[14] = NCI Yeast Anticancer Drug Screen. Data for the rad18 strain (AID 177); conditions: S. cerevisiae rad18 mutant growth inhibition, hits give high values
Summary of the method: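 Readout: growth inhibition vs vehicle controls. Cells: genetically altered yeast strain, DNA repair defect.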

[15] = NCI Yeast Anticancer Drug Screen. Data for the sgs1 mgt1 strain (AID 161);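 note: 0% = growth of cultures given vehicle only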; conditions: S. cerevisiae sgs1 mgt1 strain, hits give high values
Summary of the method: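 Read-out: growth inhibition vs vehicle controls. Cells: mutant yeast strain deficient in DNA damage repair.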

[16] = NCI Yeast Anticancer Drug Screen. Data for the wt2 strain (AID 169);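 note: 0% = growth of vehicle-treated yeast cultures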; conditions: S. cerevisiae wt2 strain growth inhibition, hits give high values
Summary of the method: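 Read-out: growth inhibition versus vehicle-treated control cultures after compound exposure of the yeast strain.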

[17] = at 5.0 µM (retest, dose inferred, filed as 0.5)
[18] = at 50.0 µM (retest, dose inferred, filed as 5.0)

Measured: growth inhibition

Nc1ccc(/C=C/c2ccc3cccnc3c2)cc1
active: [10]; at 11.0 µM 85% | [10]; at 33.0 µM 94% | [10]; [18] 92% | [10]; at 50.0 µM 93.3% | [10]; at 100.0 µM 94% | [14]; at 100.0 µM 77%
inactive: [1]; at 1.2 µM -3% | [1]; at 3.7 µM -3% | [1]; at 11.0 µM -1% | [1]; at 33.0 µM 11% | [1]; at 100.0 µM 29% | [2]; at 1.2 µM 0% | [2]; at 3.7 µM -1% | [2]; at 11.0 µM -3% | [2]; at 33.0 µM -4% | [2]; at 100.0 µM -7% | [3]; at 1.2 µM -2% | [3]; at 3.7 µM 1% | [3]; at 11.0 µM 8% | [3]; at 33.0 µM 34% | [3]; at 100.0 µM 41% | [4]; at 1.2 µM 0% | [4]; at 3.7 µM 1% | [4]; at 11.0 µM -3% | [4]; at 33.0 µM -3% | [4]; at 100.0 µM 22% | [5]; at 1.2 µM 5% | [5]; at 3.7 µM 29% | [5]; [17] 5% | [5]; at 11.0 µM 23% | [5]; at 33.0 µM 14% | [5]; [18] 28% | [5]; at 50.0 µM 10.8% | [5]; at 100.0 µM 29% | [6]; at 1.2 µM -2% | [6]; at 3.7 µM -2% | [6]; [17] -1% | [6]; at 11.0 µM -3% | [6]; at 33.0 µM 1% | [6]; [18] 17% | [6]; at 50.0 µM 1.95% | [6]; at 100.0 µM 6% | [7]; at 1.2 µM 1% | [7]; at 3.7 µM 4% | [7]; at 11.0 µM 5% | [7]; at 33.0 µM 13% | [7]; at 100.0 µM 28% | [8]; at 1.2 µM 2% | [8]; at 3.7 µM 2% | [8]; at 11.0 µM 1% | [8]; at 33.0 µM -4% | [8]; at 100.0 µM 0% | [9]; [17] -5% | [9]; [18] 3% | [9]; at 50.0 µM -6.75% | [10]; at 1.2 µM 5% | [10]; at 3.7 µM 23% | [10]; [17] 24% | [11]; at 1.2 µM -1% | [11]; at 3.7 µM -1% | [11]; at 11.0 µM -1% | [11]; at 33.0 µM -2% | [11]; at 100.0 µM 21% | [12]; at 1.2 µM -1% | [12]; at 3.7 µM 1% | [12]; at 11.0 µM 3% | [12]; at 33.0 µM 20% | [12]; at 100.0 µM 46% | [13]; [17] 3% | [13]; [18] 20% | [13]; at 50.0 µM 32.8% | [14]; at 1.2 µM 1% | [14]; at 3.7 µM 1% | [14]; at 11.0 µM 11% | [14]; at 33.0 µM 59%

Nc1ccc2c(c1)C(=O)c1c(F)cccc1-2
inactive: [1]; at 1.2 µM -3% | [1]; at 3.7 µM 5% | [1]; at 11.0 µM 17% | [1]; at 33.0 µM 69% | [2]; at 1.2 µM -6% | [2]; at 3.7 µM -6% | [2]; at 11.0 µM -6% | [2]; at 33.0 µM -2% | [2]; at 100.0 µM 50% | [3]; at 1.2 µM 5% | [3]; at 3.7 µM 21% | [3]; at 11.0 µM 53% | [4]; at 1.2 µM -1% | [4]; at 3.7 µM -2% | [4]; at 11.0 µM 1% | [4]; at 33.0 µM 13% | [5]; at 1.2 µM -4% | [5]; at 3.7 µM 11% | [5]; [17] -129% | [5]; at 11.0 µM 30% | [6]; at 1.2 µM 3% | [6]; at 3.7 µM 2% | [6]; [17] -48% | [6]; at 11.0 µM 18% | [6]; at 33.0 µM 13% | [6]; [18] -25% | [6]; at 50.0 µM 38.6% | [6]; at 100.0 µM 67% | [7]; at 1.2 µM 2% | [7]; at 3.7 µM 7% | [7]; at 11.0 µM 16% | [7]; at 33.0 µM 27% | [15]; [17] -70% | [15]; [18] -28% | [15]; at 50.0 µM 15.5% | [9]; [17] -55% | [9]; [18] -41% | [9]; at 50.0 µM 21.9% | [10]; at 1.2 µM -11% | [10]; at 3.7 µM -4% | [10]; [17] -60% | [10]; at 11.0 µM 1% | [10]; at 33.0 µM 12% | [10]; [18] -33% | [10]; at 50.0 µM 9% | [10]; at 100.0 µM 37% | [16]; at 1.2 µM -1% | [16]; at 3.7 µM 0% | [16]; at 11.0 µM 0% | [16]; at 33.0 µM 4% | [16]; at 100.0 µM 64% | [11]; at 1.2 µM 7% | [11]; at 3.7 µM -4% | [11]; at 11.0 µM 0% | [11]; at 33.0 µM 16% | [13]; [17] -120% | [13]; [18] -30% | [14]; at 1.2 µM 1% | [14]; at 3.7 µM 8% | [14]; at 11.0 µM 31%
active: [1]; at 100.0 µM 97% | [3]; at 33.0 µM 86% | [3]; at 100.0 µM 97% | [4]; at 100.0 µM 74% | [5]; at 33.0 µM 87% | [5]; [18] 78% | [5]; at 50.0 µM 90.5% | [5]; at 100.0 µM 98% | [7]; at 100.0 µM 78% | [11]; at 100.0 µM 86% | [13]; at 50.0 µM 84.5% | [14]; at 33.0 µM 72% | [14]; at 100.0 µM 97%
